Unmarked numbers belong to inactive results. Calls follow the shape of the dose curve; as a rule, active = well fitted curve in the direction sought with a large enough effect (not every such curve was filed as active); inconclusive = small, poorly fitted or top-dose-only effect, or effect the other way, or another doubt; inactive = no such curve, though single readings can be large or run the other way.
These compounds were tested against Pyruvate kinase PKM (Homo sapiens) (UniProt P14618) (assay: qHTS Assay for Activators of Human Muscle Pyruvate Kinase (AID 954;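 also: 0% = uninhibited enzyme and -100% = no enzyme or full thiadiazolimine inhibition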)). Settings: purified human muscle pyruvate kinase, luciferase-coupled luminescence, 1 h; series mostly up to 57.5 µM; activity change, negative = inhibition: at the top concentration.
Experimental: NIH Molecular Libraries Screening Centers Network [MLSCN]
NIH Chemical Genomics Center [NCGC]
Wael M. Rabeh, Lyudmila Nedyalkova and Hee-Wan Park [Structural Genomics Consortium, 100 College St. Toronto, Ontario, Canada]
Human pyruvate kinase muscle 2 enzyme was supplied as a highly purified (>95% pure) preparation by the Structural Genomics Consortium in Toronto (Ontario, Canada) and was assayed for its ability to generate ATP from ADP using phosphoenolpyruvate (PEP) as a substrate. ATP generation was detected in a coupled reaction by luciferase-mediated luminescence, an ATP-dependent process. Pyruvate kinase substrates, PEP and ADP, were present in the assay at Km and approximately […]-fold below Km respectively. The enzyme was assayed at an intermediate level of activity to screen for inhibitors and activators.
NCGC Assay Protocol Summary:
Three uL of substrate mix (final concentration, 50 mM imidazole pH 7.2, 50 mM KCl, 7 mM MgCl2, 0.5 mM PEP, 0.1 mM ADP, 0.01% Tween 20, 0.05% BSA) was dispensed into 1536 well plates. 23 nL of compound were delivered by a pin tool and 1 uL of enzyme mix (final concentration, 0.1 nM pyruvate kinase, 50 mM imidazole pH 7.2, 0.05% BSA) was added. Plates were incubated at room temperature for 1 hour. Two uL of detection and kinase stop mix (PKLight, Cambrex) was added, the plates centrifuged, and luminescence read by a ViewLux (Perkin Elmer) at 5 second exposure/plate. Data were normalized to the uninhibited and AC100 inhibition (no enzyme or 110 uM N-methyl-2,3-diphenyl-1,2,4-thiadiazol-5-imine; CID: 682802; LOPAC-S-4063). To monitor activation, 0.3 nM pyruvate kinase was included in one control column.

Sequence of Pyruvate kinase PKM (Homo sapiens) (P14618 whole entry, looked up): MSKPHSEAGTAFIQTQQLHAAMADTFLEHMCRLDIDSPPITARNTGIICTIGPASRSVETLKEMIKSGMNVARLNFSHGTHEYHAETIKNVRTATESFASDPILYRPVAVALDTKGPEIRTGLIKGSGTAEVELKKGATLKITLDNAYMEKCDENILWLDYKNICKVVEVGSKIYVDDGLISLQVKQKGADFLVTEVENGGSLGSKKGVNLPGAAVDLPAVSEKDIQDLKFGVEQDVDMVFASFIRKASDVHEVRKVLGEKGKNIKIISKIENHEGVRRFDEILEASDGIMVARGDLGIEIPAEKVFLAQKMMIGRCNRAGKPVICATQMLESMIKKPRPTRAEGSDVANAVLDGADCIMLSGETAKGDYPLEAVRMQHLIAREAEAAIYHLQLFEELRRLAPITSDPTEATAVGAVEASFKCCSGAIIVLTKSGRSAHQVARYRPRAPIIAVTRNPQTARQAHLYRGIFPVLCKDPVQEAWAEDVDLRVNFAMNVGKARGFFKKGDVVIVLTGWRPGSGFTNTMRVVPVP

SMILES	activity change, negative = inhibition [%]
OCCN1CCN(CCCN2c3ccccc3Sc3ccc(C(F)(F)F)cc32)CC1	0.662
NC(=O)OCC(COC(N)=O)c1ccccc1	-32.4
Cc1ccc(C(=O)Nc2ccc(S(=O)(=O)O)c3cc(S(=O)(=O)O)cc(S(=O)(=O)O)c23)cc1NC(=O)c1cccc(NC(=O)Nc2cccc(C(=O)Nc3cc(C(=O)Nc4ccc(S(=O)(=O)O)c5cc(S(=O)(=O)O)cc(S(=O)(=O)O)c45)ccc3C)c2)c1	-52.2
O=C(C1CCCCC1)N1CC(=O)N2CCc3ccccc3C2C1 (stereo not given)	10.4
COc1ccc2c(c1)c(CC(=O)O)c(C)n2C(=O)c1ccc(Cl)cc1	-26.6
CN(C)C(=O)C(CCN1CCC(O)(c2ccc(Cl)cc2)CC1)(c1ccccc1)c1ccccc1	-16.4
Cc1cn([C@H]2C=C[C@@H](CO)O2)c(=O)[nH]c1=O	-17.6
CN(C)CCC=C1c2ccccc2C=Cc2ccccc21	-19.3
Nc1nc2c(ncn2COC(CO)CO)c(=O)[nH]1	-27.8
Clc1ccccc1C(c1ccccc1)(c1ccccc1)n1ccnc1	-7.06
CC(C)Cc1ccc(C(C)C(=O)O)cc1 (stereo not given)	-19.9
CN1CCN(CCCN2c3ccccc3Sc3ccc(Cl)cc32)CC1	-3
CS(=O)(=O)Nc1ccc([N+](=O)[O-])cc1Oc1ccccc1	-23.8
O=C1c2c(O)ccc(O)c2C(=O)c2c(NCCNCCO)ccc(NCCNCCO)c21	-34.3
Cc1cc(C(C)(C)C)c(O)c(C)c1CC1=NCCN1	3.37
COC(=O)Nc1nc2ccc(C(=O)c3cccs3)cc2[nH]1	-18.5
NC(=O)NO	-10.7
CCC1(c2ccccc2)C(=O)NCNC1=O	-8.05
Nc1c2c(nc3ccccc13)CCCC2	-12.5
O=C(CCCN1CCC(O)(c2ccc(Cl)cc2)CC1)c1ccc(F)cc1	-6.75

SMILES	activity change, negative = inhibition [%]
O=c1c(O)c(-c2ccc(O)c(O)c2)oc2cc(O)cc(O)c12	-14.9
COc1ccc2[nH]cc(CCNC(C)=O)c2c1	-19.8
CN1C(C(=O)Nc2ccccn2)=C(O)c2ccccc2S1(=O)=O	-17.5
O=C(Nc1ccc([N+](=O)[O-])cc1Cl)c1cc(Cl)ccc1O	-81.5
NC12CC3CC(CC(C3)C1)C2	-4.61
COc1cc2c(c(OC)c1OC)-c1ccc(OC)c(=O)cc1[C@@H](NC(C)=O)CC2	0.505
CCOC(=O)C(C)(C)Oc1ccc(Cl)cc1	-3.38
O=c1[nH]cc(F)c(=O)[nH]1	-25.8
OCCN(CCO)c1nc(N2CCCCC2)c2nc(N(CCO)CCO)nc(N3CCCCC3)c2n1	-7.59
CC(C)C(=O)Nc1ccc([N+](=O)[O-])c(C(F)(F)F)c1	-8.94
Cc1ccccc1N1C(=O)c2cc(S(N)(=O)=O)c(Cl)cc2NC1C (stereo not given)	-14.6
N[C@@H](Cc1c[nH]c2ccc(O)cc12)C(=O)O	-26.6
O=c1c(-c2ccc(O)cc2)coc2cc(O)cc(O)c12	-59.5
Cn1c(=O)c2c(ncn2C)n(C)c1=O	-3.72
CN1CCC(=C2c3ccccc3CC(=O)c3sccc32)CC1	-15.3
CN1CCC(=C2c3ccccc3C=Cc3ccccc32)CC1	-8.21
NCCc1cnc[nH]1	-3.59
Clc1ccc(C(c2ccccc2Cl)C(Cl)Cl)cc1 (stereo not given)	-7.55
CCOC(=O)c1ncn2c1CN(C)C(=O)c1cc(F)ccc1-2	7.5
CN1CCN(C2=Nc3cc(Cl)ccc3Nc3ccccc32)CC1	-5.88

Reference: PubChem BioAssay (NCATS)
